Laboratory results: PubChem BioAssay AID1159580 (chemical genetic matrix, 2015)
“And” between values parts separate entries of the source, which are not always exact repeats. Equal values may be shown once. Hit rate of the full screen: of about 5,500 compounds, about 2,000 (36%) were called active. Not shown: some 18% with an inconclusive outcome. Cut-off read from the data, not from the text of the source: active = normalized growth mostly below about 0.91 (no sharp cut-off); inconclusive = no clear call, values can overlap the other calls; inactive = mostly above about 0.92. Some of the results follow.

Test: chemical genetic growth profiling, strain panel (AID 1159580);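 note: tested at 20 µM; growth read once vehicle control cultures reached saturation at 30 °C; 1 = growth at the plate median or of vehicle wells; lower values mean less growth of the strain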
Settings: S. cerevisiae deletion strains, growth OD

Measured: normalized growth

CNCCC=C1c2ccccc2CCc2ccccc21
active: locus YAL026C, strain drs2, active compounds read low 0.854
inactive: locus YAL013W, strain DEP1, active compounds read low 1.01 | locus YAL021C, strain ccr4, active compounds read low 0.919 | locus YAL030W, strain snc1, active compounds read low 0.975 | locus YAL040C, strain CLN3, active compounds read low 1.01 | locus YBL061C, strain skt5, active compounds read low 0.983 | locus YBR009C, strain hhf1, active compounds read low 0.989 | locus YBR021W, strain FUR4, active compounds read low 1.02 | locus YBR023C, strain chs3, active compounds read low 0.956 | locus YBR171W, strain sec66, active compounds read low 0.952 | locus YBR229C, strain ROT2, active compounds read low 1.01 | locus YBR231C, strain swc5, active compounds read low 0.996 | locus YBR279W, strain paf1, active compounds read low 0.971 | locus YCL011C, strain gbp2, active compounds read low 0.965 | locus YCL016C, strain dcc1, active compounds read low 0.946 | locus YCL029C, strain bik1, active compounds read low 1.04 | locus YCL061C, strain MRC1 (second series), active compounds read low 0.998 | locus YCL061C, strain MRC1, active compounds read low 0.981 | locus YCL069W, strain vba3, active compounds read low 0.976 | locus YCR088W, strain abp1, active compounds read low 0.978 | locus YDL005C, strain med2, active compounds read low 0.955 | locus YDL035C, strain GPR1, active compounds read low 1 | locus YDL040C, strain nat1, active compounds read low 0.974 | locus YDL074C, strain BRE1, active compounds read low 1.03 | locus YDL101C, strain DUN1, active compounds read low 1.02 | locus YDL134C, strain PPH21, active compounds read low 1.01 | locus YDL185W, strain tfp1, active compounds read low 1.02 | locus YDL192W, strain arf1, active compounds read low 1.02 | locus YDR001C, strain nth1, active compounds read low 0.986 | locus YDR069C, strain doa4, active compounds read low 0.929 | locus YDR101C, strain arx1, active compounds read low 1.03 | locus YDR137W, strain rgp1, active compounds read low 1.1 | locus YDR150W, strain NUM1, active compounds read low 1.01 and 1 | locus YDR159W, strain sac3, active compounds read low 0.955 | locus YDR162C, strain NBP2, active compounds read low 1 | locus YDR195W, strain ref2 1 | locus YDR297W, strain sur2, active compounds read low 0.99 | locus YDR318W, strain mcm21, active compounds read low 1.03 | locus YDR334W, strain swr1, active compounds read low 0.957 | locus YDR335W, strain msn5, active compounds read low 0.963 | locus YDR363W, strain ESC2, active compounds read low 0.951 | locus YDR388W, active compounds read low 1.02 | locus YDR392W, strain spt3, active compounds read low 0.939 | locus YDR502C, strain sam2, active compounds read low 1.03 | locus YEL003W, strain gim4, active compounds read low 0.972 | locus YEL037C, strain rad23, active compounds read low 0.967 | locus YEL061C, strain CIN8 (second series), active compounds read low 0.972 | locus YEL061C, strain CIN8, active compounds read low 1.01 | locus YER002W, strain NOP16, active compounds read low 1.03 | locus YER015W, strain faa2, active compounds read low 0.978 | locus YER016W, strain bim1, active compounds read low 0.97 | locus YER110C, active compounds read low 1.01 | locus YER111C, strain swi4, active compounds read low 0.953 | locus YER155C, strain BEM2 (second series), active compounds read low 0.917 | locus YER155C, strain BEM2, active compounds read low 1 | locus YER167W, strain BCK2, active compounds read low 1 | locus YFR010W, strain ubp6, active compounds read low 0.958 | locus YGL078C, strain dbp3, active compounds read low 1.01 | locus YGL086W, strain mad1, active compounds read low 1.01 | locus YGL167C, strain pmr1, active compounds read low 0.971 | locus YGL173C, strain kem1, active compounds read low 0.968 | locus YGL227W, strain vid30, active compounds read low 0.966 | locus YGL240W, strain doc1, active compounds read low 1.01 | locus YGL248W, strain PDE1, active compounds read low 1.01 | locus YGL253W, strain hxk2, active compounds read low 0.981 | locus YGR078C, strain PAC10, active compounds read low 1.03 and 0.991 | locus YGR135W, strain pre9, active compounds read low 1.02 | locus YGR229C, strain SMI1, active compounds read low 1.03 and 0.97 | locus YGR252W, strain gcn5, active compounds read low 1.14 | locus YHR013C, strain ard1, active compounds read low 0.885 | locus YHR027C, strain rpn1, active compounds read low 0.978 | locus YHR030C, strain SLT2, active compounds read low 1.01 and 0.966 | locus YHR079C, strain IRE1 (second series), active compounds read low 1.03 | locus YHR079C, strain IRE1, active compounds read low 0.974 | locus YHR094C, strain hxt1, active compounds read low 1.01 | locus YHR129C, strain ARP1, active compounds read low 1.01 | locus YHR142W, strain chs7, active compounds read low 0.961 | locus YHR200W, strain rpn10, active compounds read low 1.02 | locus YIL066C, strain RNR3, active compounds read low 1.02 | locus YIL073C, strain SPO22, active compounds read low 1.09 | locus YIL125W, strain kgd1, active compounds read low 1.01 | locus YIR030C, strain dcg1, active compounds read low 1.02 | locus YJL092W, strain hpr5, active compounds read low 0.991 | locus YJL095W, strain BCK1 (second series), active compounds read low 0.965 | locus YJL095W, strain BCK1, active compounds read low 1.01 and 0.961 | locus YJL115W, strain asf1, active compounds read low 0.961 | locus YJL129C, strain trk1, active compounds read low 0.978 | locus YJL134W, strain LCB3, active compounds read low 1.01 | locus YJL154C, strain vps35, active compounds read low 0.973 | locus YJL164C, strain tpk1, active compounds read low 0.978 | locus YJL166W, strain qcr8, active compounds read low 0.989 | locus YJL168C, strain set2, active compounds read low 1.01 | locus YJL187C, strain SWE1 (second series), active compounds read low 1.02 | locus YJR043C, strain POL32, active compounds read low 1.02 | locus YJR066W, strain TOR1, active compounds read low 0.923
